Only a selection was taken, and hits are over-represented in it overall.
ALR H2O2 inh: inhibitors of human ALR sulfhydryl oxidase, primary screen, biochemical, H2O2 detection, HRP-luminol luminescence, single point. purified ALR, DTT oxidation. inhibition, % (concentration not given with the values). actives 3.8% (n = 290,000);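 active = mean replicate inhibition above about 79%, with every replicate also reaching it, limit read from the data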
Target sequence (P55789 whole entry, looked up): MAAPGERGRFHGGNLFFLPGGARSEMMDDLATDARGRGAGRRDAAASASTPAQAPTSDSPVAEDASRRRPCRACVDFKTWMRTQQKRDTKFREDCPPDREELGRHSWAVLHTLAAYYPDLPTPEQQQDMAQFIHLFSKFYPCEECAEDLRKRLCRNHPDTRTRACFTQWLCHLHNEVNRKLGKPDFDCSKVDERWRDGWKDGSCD
NPR2 activator: human GC-B receptor activators, primary screen, HEK293 GC-B cells, cGMP TR-FRET, EC30 CNP; activation, % at 10 µM; 0% at EC30 CNP, 100% saturating CNP; Atrial natriuretic peptide receptor 2 (Homo sapiens), P20594; actives 0.11% (n = 370,000);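 active = activation at 10 µM reaching about 35% in either raw or pattern-adjusted values, limit read from the data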
NPR1 activator: GC-A stimulated cGMP production enhancers – HEK293 GC-A cells, cGMP TR-FRET, EC30 ANP, primary screen. Atrial natriuretic peptide receptor 1 (Homo sapiens), P16066. 0% at EC30 ANP, 100% saturating ANP. activation, % at 10 µM. actives 0.14% (n = 370,000); in the data active = activation above about 40%
HDAC3 inh: HDAC3 deacetylase inhibitors, primary screen, biochemical, fluorescence, cell-free homogeneous; Histone deacetylase 3 (Homo sapiens), O15379; recombinant HDAC3, fluorogenic peptide/trypsin coupled; inhibition, % at 8.3 µM; actives 0.15% (n = 320,000); in the data active = inhibition above about 26%, passing the limit was not always enough
Target sequence (O15379 whole entry, looked up): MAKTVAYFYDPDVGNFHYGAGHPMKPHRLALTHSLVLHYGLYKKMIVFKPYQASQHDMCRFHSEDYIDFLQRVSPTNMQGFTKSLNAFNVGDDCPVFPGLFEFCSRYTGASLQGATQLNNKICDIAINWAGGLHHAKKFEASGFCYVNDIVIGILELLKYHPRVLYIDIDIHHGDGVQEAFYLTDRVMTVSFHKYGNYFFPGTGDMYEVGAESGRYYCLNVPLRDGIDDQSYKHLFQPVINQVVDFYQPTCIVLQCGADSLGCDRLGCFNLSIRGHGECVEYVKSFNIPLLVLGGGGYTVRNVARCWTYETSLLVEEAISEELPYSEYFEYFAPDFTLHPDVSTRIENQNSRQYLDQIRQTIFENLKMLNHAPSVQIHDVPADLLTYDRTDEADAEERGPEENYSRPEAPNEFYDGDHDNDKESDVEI
Of the large screens only hits and unclear results are named; the others gave an inactive call.

c1ccc(-c2cc(-c3nnc4n3N=C(c3ccc5ccccc5c3)CS4)[nH]n2)cc1	none
C=C1/C=C(\C)[C@](C)(O)C[C@H](O)CC(=O)[C@H](O)[C@@H](O)[C@H](C)C[C@H](C)OC(=O)/C(C)=C/CC/C=C/[C@@H]2O[C@H]2C[C@H](C)C1	none (no result: NPR2 activator, NPR1 activator)
COCCCN1C(=O)[C@H](CC(=O)NCCc2ccccc2OC)[C@]2(C(=O)OC)CCCCC=C12	none (no result: ALR H2O2 inh, HDAC3 inh)
CC(=O)Nc1ccccc1NC(=O)c1cccc2ccccc12	none (no result: ALR H2O2 inh, HDAC3 inh)
COc1cc(OC)cc(-c2oc3cccnc3c2C#CCCO)c1	none
COc1ccc(/C=C2/C(=O)ON=C2C)cc1Cl	none
Cn1c(=O)n(C)c2cc(N3CCCC3)c(NC(=O)c3cccc(F)c3)cc21	none (no result: ALR H2O2 inh)
OCCNc1nc(N2CCN(c3ccccc3)CC2)nc2ccccc12	ALR H2O2 inh 98
Cc1nc(SCC(=O)Nc2ccccc2Cl)oc1C	ALR H2O2 inh 99.1
O=C(CSc1nnc(Cn2cnc3ccccc32)o1)Nc1cccc2ccccc12	ALR H2O2 inh 99
O=C(NC(=S)Nc1ccccc1O)c1cccnc1	none
COc1ccc(N=Nc2c(N)n[nH]c2N)cc1	ALR H2O2 inh 78
CN(c1ccccc1C(=O)N1CCCC1)S(C)(=O)=O	none
CCOCc1c(C(=O)NCC(c2ccco2)N2CCCC2)oc2ccccc12 (centres undefined)	none
O=C(O)/C=C\C(=O)Nc1ccc(N2CCN(c3ccc(F)cc3)CC2)cc1	ALR H2O2 inh 98.3
COc1cc(CN2C[C@@H](CO)O[C@@H](n3cnc4c(NC5CCCC5)ncnc43)C2)cc(OC)c1OC	none (no result: ALR H2O2 inh, HDAC3 inh)
Cc1cccc(C(=O)NCCc2ccccc2)c1	none
COc1ccc(OC)c(NC(=O)Cc2coc3ccc4ccccc4c23)c1	none
Cc1cc(C)cc(N(CC(=O)N2CCN(Cc3ccccc3)CC2)S(=O)(=O)c2c(C)noc2C)c1	ALR H2O2 inh 96
O=C(NCCc1ccccc1)c1ccc(NC(=O)C2CC2)cc1	none (no result: ALR H2O2 inh, HDAC3 inh)
O=C(O)CSc1c(-c2ccccc2)[nH]c2ccccc12	ALR H2O2 inh 98
O=C(CCc1ccccc1)NNC(=S)NC(=O)c1ccc(Cl)cc1	ALR H2O2 inh 98.5
ClCC1NCC(c2ccccc2Cl)c2c1[nH]c1ccccc21 (centres undefined)	ALR H2O2 inh 98
COc1ccc(N2CCN(C(CNC(=O)c3ccc4c(c3)OCO4)c3cccnc3)CC2)cc1 (centres undefined)	ALR H2O2 inh 96.7
COc1ccc2nc3cccc(OC)c3nc2c1	none (no result: ALR H2O2 inh)
CCOC(=O)c1cccc(NC(=O)CN(C)S(=O)(=O)c2cc(OC)ccc2OC)c1	none (no result: ALR H2O2 inh, HDAC3 inh)
CCOC(=O)/C(C)=N/Nc1nc(-c2ccc(NC(C)=O)cc2)cs1	ALR H2O2 inh 99
Cc1ccc([N+](=O)[O-])cc1S(=O)(=O)Nc1ccc(O)c(Sc2ncn[nH]2)c1	ALR H2O2 inh 94
Cc1cc(Cl)ccc1-n1c(-c2cccnc2)n[nH]c1=S	none
CCOc1ccc(C(=O)CC(NCc2cccs2)C(=O)O)cc1 (centres undefined)	ALR H2O2 inh 97.2
O=C(COC(=O)/C=C/c1cccc([N+](=O)[O-])c1)NCC1CCCO1 (centres undefined)	none
CCC(=O)Nc1ccc(-c2csc(C)n2)cc1	none
C/C(=N\NC(=O)c1cc(O)ccc1O)c1cccc(NC(=O)c2ccc(Cl)cc2)c1	none
CN(C)P(=O)(Nc1cccc2ccccc12)Nc1cccc2ccccc12	none (no result: ALR H2O2 inh)
Cc1cc(-c2ccccc2)nc2cc(C(=O)NCc3ccco3)nn12	ALR H2O2 inh 93
Cc1ccc(Cn2nnc3c2-c2ccccc2S(=O)(=O)N(C)C3)cc1	none (no result: ALR H2O2 inh, HDAC3 inh)
CCc1cccc(NS(=O)(=O)c2ccc3c(c2)NC(=O)CO3)c1	none
Cc1ccc2[nH]c(O)c(N=Nc3nc4ccccc4s3)c2c1	none (no result: ALR H2O2 inh)
CC1CCCC(C)N1/N=C/c1ccc(C(=O)O)cc1 (centres undefined)	none
CCCCCCSc1ccc([C@@H]2[C@H]3C(=O)N(C)C(=O)[C@H]3[C@]3(C(=O)OC)CCCCN23)cc1OC	none
O=C(CSc1nc2ncccc2[nH]1)Nc1ccc2c(c1)OCO2	none (no result: ALR H2O2 inh)
COCCn1c(SCC(=O)Nc2ccc3c(c2)OCCO3)nc2c(c1=O)SC(C)C2 (centres undefined)	ALR H2O2 inh 99
Cn1c(=Nc2ccccc2)sc2ccccc21	none
CNc1cc(Cl)nc(SC)n1	none (no result: NPR2 activator, NPR1 activator)
COc1cc(/C=C(/C#N)C(=O)Nc2ccccc2)ccc1OCc1ccc(C(=O)O)cc1	none
CC(=O)Nc1ccccc1NC(=O)c1ccccc1	none
O=S1(=O)c2ccc(N3CCSCC3)cc2Oc2ccccc2CN1Cc1cn(Cc2ccc(F)cc2)nn1	none (no result: ALR H2O2 inh, HDAC3 inh)
CC12CN(C(=O)c3ccccc3Br)CC(C)(CN(C(=O)c3ccccc3Br)C1)C2=O	none
C/C(=N\Nc1cccc2cccnc12)c1ccc[nH]1	ALR H2O2 inh 96
COc1cc(C)c(CNc2ccc(OC)c(OC)c2)cc1C	ALR H2O2 inh 82.5 (no result: NPR2 activator, NPR1 activator)
O=C(CNS(=O)(=O)Cc1ccccc1)NNc1ccccc1	none (no result: ALR H2O2 inh, HDAC3 inh)
C#CCOCCOCCOCCNc1nc(N2CCN(C(=O)CCCCCCCCCCNC(=O)Cn3cc(C[C@@H](C)O)nn3)CC2)nc(N2CCN(C(=O)CCCCCCCCCCNC(=O)[C@H](CCCCN)n3cc(C[C@@H](C)CC)nn3)CC2)n1	none (no result: NPR2 activator, NPR1 activator)
COc1cc(CNc2ccc3c(c2)OCCO3)ccc1OCC(N)=O	ALR H2O2 inh 99.5
O=C(O)/C=C\C(=O)Nc1ccc(N2CCN(c3cccc(Cl)c3)CC2)cc1	ALR H2O2 inh 98.5
COc1ccc(C(=O)c2[nH]c(N)c(C(=O)c3c[nH]c4ccccc34)c2-c2ccc(OC)cc2)cc1	none (no result: ALR H2O2 inh, HDAC3 inh)
Cc1ccccc1OCC(=O)Nc1sc(C(=O)Nc2cccc(C)c2C)c(C)c1C#N	NPR1 activator 55.8
Cc1cccc(Oc2ccc3c(c2)cc(C(=O)O)n3C)c1	ALR H2O2 inh 98.0
COc1cc(/C=C/C(=O)OCC(=O)N2CC3(C)CC2CC(C)(C)C3)ccc1O (centres undefined)	ALR H2O2 inh 99
CN(C)c1ccc(/C=C/C(=O)c2ccc3c(c2)OCO3)cc1	ALR H2O2 inh 98.9
Nc1nnc(SCC(=O)N2CCCCC2)s1	none (no result: ALR H2O2 inh)
Cc1ccc2cc3c(NS(=O)(=O)c4cccc5nonc45)nn(CC(C)C)c3nc2c1	ALR H2O2 inh 98, HDAC3 inh inconclusive
Cc1oc(-c2ccc(Cl)cc2)nc1CS(=O)CC(=O)NC1CCCC1 (centres undefined)	ALR H2O2 inh 99.0
O=C(CSCc1ccc(Cl)cc1Cl)Nc1ccc(O)cc1C(=O)O	ALR H2O2 inh 98
